Inhibition data for 29 compounds are collected here from PubChem BioAssay AID862 (The Scripps Research Institute Molecular Screening Center, 2007).

Among all 190,000 compounds or so, about 1,700 (0.89%) were called active. Many of the other results were omitted from the sample, so actives are more common in it than they were. Unmarked numbers belong to inactive results.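 How the source made its calls: active means inhibition above the mean inhibition across all screened compounds plus 3 SD (cut at about 44% in these data); inactive means the rest.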

By inhibition is commonly meant the drop in the measured response relative to a control, in per cent.

This assay in a line: blockers of STAT3 transcriptional signaling – U3A cells, luciferase, luminescence, MLSCN library, primary screen (AID 862).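 Further: 0% = DMSO only wells and 100% = 100 µM nifuroxazide control wells.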 As to conditions: IL-6 STAT3-luciferase reporter, at 5.5 µM, stronger effect = higher value, host cell line lacks STAT1. (Reporter assays use an easily measured gene product as a stand-in for the process of interest.)
In the case of `CC(OC(=O)c1ccc2ccccc2n1)C(=O)c1ccccc1` (centres undefined), the inhibition was -6.4%. For `CC(C)(C)C1CCC(OC(=O)CCC(=O)Nc2ccccc2)CC1` (centres undefined) the value was 5.2%; for `O=C(Nc1ccn(Cc2ccccc2)n1)c1n[nH]c([N+](=O)[O-])c1Cl`, 53.5% (active). For `CCCN(CC(=O)Nc1ccccc1C)C(=O)c1cc(=O)[nH]c2ccccc12` the value was 3.5%.

Turning to `CC(C)CC(=O)N/C(N)=N/c1nc2ccccc2s1`, the inhibition is 47% (active). The value for `COc1ccccc1NC(=O)c1c(Br)cnn1C` was 25.4%; that for `Cc1cccc(C)c1NC(=O)C1(N(C(=O)c2ccccn2)c2ccc(O)cc2)CCCCC1` was 0.2%; that for `Cn1c(CN2CCOCC2)nc2cc(NC(=O)c3ccc(Cl)cc3)ccc21` was 66.2% (active).

In the case of `COc1ccc(C(=O)Nc2ccc(S(=O)(=O)NC(C)C)cc2)cc1`, the inhibition is -0.4%. As for `O=C(NC(Nc1nc2ccc([N+](=O)[O-])cc2s1)(C(F)(F)F)C(F)(F)F)c1ccccc1`, the inhibition is 92.4% (active). The value for `c1ccc(Nc2nc(N3CCOCC3)c3ccccc3n2)cc1` was 22%; that for `COc1cccc(C(=O)Nc2cccnc2)c1OC` was 2.9%; that for `Cn1cccc1-c1nc2ccccc2n1C` was 16.4%.

Regarding `C=CCn1nc(-c2ccccc2)c2c(C)onc2c1=O`, the inhibition was 1.6%. Consider `CC(C)C[C@@H](N)c1nnc(SCC(=O)c2ccc(Cl)cc2)o1`, for which the inhibition is 53.4% (active). For `COc1ccc(N2C(=O)C(O)C2c2ccc(C)cc2)cc1` (centres undefined), the inhibition is -18.4%. Regarding `CCC(=O)c1ccc(OCC(O)Cn2nc(C)c(C(C)=O)c2C)cc1` (centres undefined), the inhibition was 22.7%. For the compound `c1ccc(Cc2cc[n+](Cc3ccccc3)cc2)cc1`, the inhibition was 10.2%. For `COc1cccc(/C=C/C(=O)Nc2ccc3c(c2)OCCO3)c1` the value was 30.9%; for `Cc1ccsc1C(=O)OCC(=O)c1cc2ccccc2o1`, 13.5%. For `CCOC(=O)N1CCC(NC(=O)C(NS(=O)(=O)c2ccc3c(c2)CCN3C(=O)CC)C(C)C)CC1` (centres undefined) the value was 8.6%; for `O=C(Nc1ccccc1C(=O)N1CCOCC1)c1ccc(CSc2ccccc2)cc1`, 24%.

For `Fc1cccc2ncnc(OCc3ccccc3)c12`, the inhibition is 4.2%. Take `CCOC(=O)CSc1nc(C)cc2c1C(=O)OC2`: the inhibition was -1%. For `CC(C)Oc1ccc(CCc2nnc(SCC(=O)O)n2-c2ccccc2)cc1` the value was 13.3%. The value for `O=C(Nc1cccc(S(=O)(=O)N2CCCCC2)c1)c1ccc2c(c1)OCO2` was 11.4%. The value for `Cc1ccc(CN(C)CC(=O)Nc2cccc([N+](=O)[O-])c2)o1` was 5.5%; that for `Cc1cccc(C(=O)Nc2ccccc2C(=O)NCc2cccnc2)c1` was 10.3%.

Take `O=c1c2c(nc3cc(-c4cccc(Cl)c4)[nH]n13)CCCC2`: the inhibition is 65.7% (active).
